A selection: hits, their analogues and other compounds. The true share with any hit is near 2%.
CHO-K1 Ca antag = nonselective inhibitor or artifact in parental CHO-K1 cells; ATP-induced calcium, Fluo-8 fluorescence; inhibition, % at 3 µM; 360,000 tested, 0.6% active; AID 602250;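 active = inhibition above a per-plate cutoff, the plate's mean sample inhibition plus 3 SD, cut at about 24% in these data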;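 note: 0% = DMSO plus EC80 ATP and 100% = DMSO alone without ATP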
CHRM4 antagonist = CHRM4 antagonism in calcium assay | AID 624125 | 360,000 tested, 0.73% active | CHO-hM4 cells, ACh EC80, Fluo-8 calcium fluorescence | inhibition, % at 3 µM | P08173;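 active = inhibition above its plate's cutoff, the mean inhibition of sample wells plus 3 SD, cut at about 27% in these data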;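 note: 0% = acetylcholine EC80 with DMSO and 100% = DMSO without agonist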
Target sequence (P08173 whole entry, looked up): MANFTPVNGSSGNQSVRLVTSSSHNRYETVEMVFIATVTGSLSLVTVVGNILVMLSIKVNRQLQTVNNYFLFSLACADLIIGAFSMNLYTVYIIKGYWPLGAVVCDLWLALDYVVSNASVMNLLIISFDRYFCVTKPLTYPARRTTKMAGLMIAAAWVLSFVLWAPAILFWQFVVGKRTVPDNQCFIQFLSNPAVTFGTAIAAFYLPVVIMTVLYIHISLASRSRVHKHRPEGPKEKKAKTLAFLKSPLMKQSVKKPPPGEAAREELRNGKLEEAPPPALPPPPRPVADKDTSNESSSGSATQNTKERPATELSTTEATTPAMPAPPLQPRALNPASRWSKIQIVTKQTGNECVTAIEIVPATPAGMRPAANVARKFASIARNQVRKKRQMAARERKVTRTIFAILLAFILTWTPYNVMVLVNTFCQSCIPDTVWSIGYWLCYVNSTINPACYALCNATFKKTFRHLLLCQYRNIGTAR
M1 PAM parental = M1 PAM counterscreen hit in parental CHO-K1 cells | 360,000 tested, 0.02% active | ATP EC20, Fluo-8 calcium fluorescence; 0% at ATP EC20, 100% at ATP max | AID 602247 | activation, % at 3 µM;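 active = activation above the run cutoff, the mean activation of all test compounds plus 3 SD, cut at about 40% in these data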;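 note: peak over basal fluorescence ratio in a 140 s read after ATP addition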
M4 ag = agonists of human muscarinic M4 receptor (CHRM4); P08173; CHO-K1 hM4/Gqi5, Fluo-8 calcium fluorescence; vehicle 0%, full acetylcholine response 100%; activation, % at 3 µM; 360,000 tested, 0.14% active;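 active = activation above the run mean over all test wells plus 3 SD, cut at about 32% in these data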;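 note: peak over basal fluorescence ratio per well then scaled between controls; 0% = DMSO wells and 100% = acetylcholine at EC100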
CHO-K1 Ca ag = counter-screen for M1 agonists: effect in parental CHO-K1 cells | Fluo-8 calcium fluorescence; scaled to maximal ATP response, vehicle zero | activation, % at 3 µM | 360,000 tested, 0.48% active | AID 602248; in the data active = activation above about 15%;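 note: untransfected CHO-K1 host cells lacking M1 receptor as counterscreen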
CHRM4 PAM = positive allosteric modulators of human muscarinic M4 receptor | P08173 | CHO-K1 hM4/Gqi5, Fluo-8 calcium fluorescence, ACh EC20; 0% = ACh EC20, 100% = maximal ACh | activation, % at 3 µM | 360,000 tested, 0.4% active | AID 624126;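 active = activation above its plate's cutoff, the mean activation of sample wells plus 3 SD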
Starred values were filed as active, the others as inactive.

SMILES	CHO-K1 Ca antag	CHRM4 antagonist	M1 PAM parental	M4 ag	CHO-K1 Ca ag	CHRM4 PAM
O=C1C=CC2C3C(=O)N(c4ccccc4)C(=O)C3C1N2Cc1ccccc1 (stereo not drawn)	-4.9	30.8*	17.4	5.4	3.7	-5.1
COC(=O)c1cnc(SCc2ccc(Cl)cc2)n1C	-4.4	-16.6	4.2	2.3	-0.2	-3.5
CC1(C)Cc2c(c(N3CCOCC3)nc3sc(C(=O)Nc4cccc(Cl)c4)c(N)c23)CO1	-16.2	-4.8	-1.0	2.2	0.8	17.8*
CC(=O)/C(C(=N)N1CCN(C(c2ccccc2)c2ccccc2)CC1)=C(\C)O	-17.4	91.4*	27.8	2.4	0.6	-24.6
O=C1NC(=S)S/C1=C\C=C\c1ccc([N+](=O)[O-])o1	43.6*	68.2*	1.7	22.2	25.9*	-20.3
O=C(N/N=C/c1ccc(O)cc1)c1ccc(COc2cc(Cl)ccc2Cl)o1	13.9	20.3	19.8	25.2	15.5*	-9.3
OCCNCc1c(OCc2ccc(Cl)cc2)ccc2ccccc12	-4.0	5.6	-32.0	20.9	23.7*	-12.7
O=C(NCCN1CCN(Cc2ccc([N+](=O)[O-])cc2)CC1)C(=O)Nc1ccccc1	-3.7	-2.7	8.1	1.7	0.6	2.2
CCCNC(=O)COCc1cc(-c2ccc3c(c2)OCO3)on1	-6.7	4.1	14.1	1.2	1.7	-5.4
CCOc1ccc(C2/C(=C(\O)c3cccc(OC)c3)C(=O)C(=O)N2c2cc(C)on2)cc1OC (stereo not drawn)	-10.3	-1.7	23.3	0.6	0.1	2.0
COc1ccccc1NC1=CC(=O)CC(c2ccccc2)C1 (stereo not drawn)	0.9	9.5	2.9	1.7	0.5	0.9
CCCCC1(C(=O)OCC)CC(CSC(=N)N)OC1=O (stereo not drawn)	7.7	7.9	5.4	0.1	19.0*	-4.2
CCN1CCN(Cc2ccc(NC(=O)c3ccc(C)c(NC(=O)c4ccnnc4)c3)cc2C(F)(F)F)CC1	-2.7	-0.1	-3.5	1.8	0.5	16.6
CCOC(=O)C1=CC[C@@H](c2ccc([N+](=O)[O-])cc2)N(S(=O)(=O)c2ccc(C)cc2)[C@H]1c1ccccc1	-3.2	-9.2	25.9	0.6	1.0	8.9
Cc1cccc(NC(=O)C(C)N2C(=O)c3ccccc3S2(=O)=O)n1 (stereo not drawn)	27.7*	10.9	-25.6	0.4	-0.3	-5.0
CC(C)c1ccc(CCNC(=O)c2cccc(S(=O)(=O)N3CCN(C)CC3)c2)cc1	-2.2	0.0	9.6	25.9	16.3*	-9.1
CCCOc1ccc(C(=O)NNC(=S)NC(=O)c2cc(-c3ccc(Cl)cc3)nc3ccccc23)cc1	12.7	5.0	3.0	1.0	0.1	-3.0
Cc1cccc(N/C(N)=N/c2nc(C)cc(C)n2)c1	1.5	15.9	2.5	37.2*	10.4	-7.1
COc1ccc(C(=O)NNC(=S)NC(=O)c2cc(-c3ccccc3)nc3ccccc23)cc1	-19.8	-14.2	5.8	23.4	30.2*	-4.5
CC(C)CCN1C(=O)c2ccccc2C1C(=O)NCc1cccnc1 (stereo not drawn)	-9.8	10.4	3.6	2.1	0.2	20.9*
CCOC(=O)C1CCCN(CC(O)COC(c2ccccc2)c2ccccc2)C1 (stereo not drawn)	-18.6	2.5	12.7	1.9	3.2	-4.4
COc1c(C)cccc1C(=O)Nc1ccc(OCC(=O)N2CCOCC2)cc1C	-18.6	5.7	18.3	2.3	3.0	2.1
Cc1c(C)n(CCCN(C)C)c2ncnc(Nc3ccccc3)c12	-17.1	-9.9	8.7	0.6	1.0	-5.7
CCOC(=O)N1CCN(C(=O)c2cc(S(=O)(=O)N3CCCC3)cn2C)CC1	-6.8	2.6	19.6	0.6	0.0	-5.2
CC(C)Cc1nc(N2CCN(C(=O)c3ccco3)CC2)c(C#N)c2c1CCC2	-7.1	-4.8	17.5	-0.1	2.4	-5.4
SMILES	CHO-K1 Ca antag	CHRM4 antagonist	M1 PAM parental	M4 ag	CHO-K1 Ca ag	CHRM4 PAM
COc1ccccc1NC(=O)N1c2ccc(F)cc2CCC1C (stereo not drawn)	24.0*	-7.3	-8.7	0.1	-0.1	0.3
CC(=O)N(c1ccc(C)cc1)C1C=CS(=O)(=O)C1 (stereo not drawn)	23.8*	-5.1	-4.4	0.6	0.4	8.3
CC(=O)NCCNC(=O)c1ccc(CSc2nc3ccccc3s2)cc1	-10.4	39.4*	13.2	0.7	8.6	-12.8
CO[C@@]1(NC(=O)C2SC(=C(C(N)=O)C(=O)O)S2)C(=O)N2C(C(=O)O)=C(CSc3nnnn3C)CS[C@@H]21 (stereo partly drawn)	9.6	43.2*	-5.9	0.9	0.0	-6.5
C(=N\N1CCN(C(c2ccccc2)c2ccccc2)CC1)/c1ccc2c(c1)OCO2	23.9*	4.8	8.0	-0.4	-0.5	-8.4
COC(=O)Cn1c(=NC(=O)C(C)C)sc2c(C)cc(C)cc21	29.9*	1.4	-5.7	0.6	0.6	-1.2
CCCN(CC(=O)Nc1ccccc1C)C(=O)c1ccc(OCc2c(C)noc2C)cc1	5.3	-4.9	-13.5	7.2	0.5	7.8
CC(C)NC(=O)c1ccc2c(c1)N(Cc1ccccc1)C(=O)C(C)(C)O2	24.4*	-3.4	-2.4	0.6	0.4	-1.0
CC(=O)/C(C(=N)N1CCN(Cc2ccccc2)CC1)=C(\C)O	-14.5	-0.5	19.9	0.3	1.3	5.7
O=C(NCc1ccccn1)/C(=C/c1ccco1)NC(=O)c1ccccc1	-12.9	-13.5	26.9	5.0	1.4	21.2*
Cc1cccc(NC(=O)C2CCCCN2S(=O)(=O)c2ccccc2)c1C (stereo not drawn)	-25.0	-22.2	8.4	5.9	1.4	5.3
O=C(CCCOc1ccccc1)NCCc1ccccc1	-12.5	-0.2	12.0	0.4	-0.1	0.7
Cc1sc(NC(=O)CSC2=NCCS2)nc1-c1ccccc1	0.9	1.7	6.3	2.1	0.5	-3.2
C/C(=N\O)C(=O)NCCN(C)C	7.3	6.9	11.2	0.6	0.1	-1.7
Cc1cc(C(=O)COC(=O)CNC(=O)c2ccccc2)c(C)n1CC1CCCO1 (stereo not drawn)	-0.6	4.0	8.3	1.3	1.1	-6.5
O=c1[nH]c(C2CCN(S(=O)(=O)c3ccccc3)CC2)nc2c1nnn2Cc1cccc(Cl)c1	-11.8	83.3*	2.8	0.5	0.9	-21.8
CCCCC(=O)NNC(=O)CC(=O)Nc1ccccc1C(=O)O	-4.7	4.5	-2.6	0.1	-0.1	-8.6
O=C(CSc1nnc(SCc2ccccc2)s1)N/N=C/C=C\c1ccco1	9.0	4.9	16.5	1.0	15.8*	3.0
